High-throughput results as filed in PubChem.
Rv3671c inh: Rv3671c (M. tuberculosis) protease inhibition | 320,000 compounds, 0.048% hits | P9WHR9 | inhibition, % at 5.96 µM; in the data active = inhibition above about 38%;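 note: extracellular domain of Rv3671c used as enzyme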
GDH-TPI counter: inhibits GDH-TPI coupling enzymes, artifact for Mtb FBA screen; GDH-TPI coupled enzyme counterscreen, NADH absorbance; inhibition, % at 4.8 µM; 360,000 compounds, 1.2% hits; AID 588335; in the data active = inhibition above about 30%
FBA Mtb inh: Mtb fructose-bisphosphate aldolase inhibition; P9WQA3; 360,000 compounds, 2.3% hits; inhibition, % at 1 µM; purified M. tuberculosis FBA, fluorescence read-out; in the data active = inhibition above about 27%
Target sequence (P9WQA3 whole entry, looked up): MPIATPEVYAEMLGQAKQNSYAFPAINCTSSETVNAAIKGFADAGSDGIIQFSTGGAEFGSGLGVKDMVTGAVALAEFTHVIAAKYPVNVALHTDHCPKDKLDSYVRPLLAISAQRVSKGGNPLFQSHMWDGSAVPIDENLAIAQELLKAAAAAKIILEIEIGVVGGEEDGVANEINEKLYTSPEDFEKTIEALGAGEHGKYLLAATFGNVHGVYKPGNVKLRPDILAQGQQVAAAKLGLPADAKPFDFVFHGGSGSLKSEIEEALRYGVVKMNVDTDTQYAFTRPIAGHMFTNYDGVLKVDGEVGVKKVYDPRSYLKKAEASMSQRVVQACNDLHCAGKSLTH
RecA splice inh: blocks M. tuberculosis RecA intein splicing; P9WHJ3; cell-free RecA intein splicing, fluorescence; inhibition, % (no concentration beside the values); 290,000 compounds, 0.75% hits; AID 2221; in the data active = inhibition above about 30%
UGM FP inh: inhibitors of M. tuberculosis UDP-galactopyranose mutase; P9WIQ1; purified UGM, fluorescence polarization probe displacement; inhibition, % at 10 µM; 320,000 compounds, 0.06% hits; AID 504406; in the data active = inhibition above about 10%, passing the limit was not always enough
Target sequence (P9WIQ1 whole entry, looked up): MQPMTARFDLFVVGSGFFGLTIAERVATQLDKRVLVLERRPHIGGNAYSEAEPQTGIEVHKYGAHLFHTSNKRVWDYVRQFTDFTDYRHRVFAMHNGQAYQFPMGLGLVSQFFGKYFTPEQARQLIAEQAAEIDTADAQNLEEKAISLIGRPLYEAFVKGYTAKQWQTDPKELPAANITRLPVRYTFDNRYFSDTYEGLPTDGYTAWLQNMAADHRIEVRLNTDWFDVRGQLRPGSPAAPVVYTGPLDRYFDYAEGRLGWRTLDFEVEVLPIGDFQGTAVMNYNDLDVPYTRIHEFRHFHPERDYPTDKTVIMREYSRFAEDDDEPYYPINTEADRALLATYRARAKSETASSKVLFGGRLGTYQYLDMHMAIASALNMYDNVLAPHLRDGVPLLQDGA
BH1578 lux ind: quorum light induction in luxS cqsA deficient V. cholerae; V. cholerae BH1578 lux reporter, luminescence, 6 h; activation, % at 18.7 µM; 350,000 compounds, 0.16% hits; AID 588436; in the data active = activation mostly above about 9.7%, no sharp cut-off
Numbers stand for hits; 0 = inactive; - = no result shown; + = active, no number. Only some compounds are listed: those with a hit (about 4.1% of all), similar ones and a draw of the others.

SMILES | Rv3671c inh | GDH-TPI counter | FBA Mtb inh | RecA splice inh | UGM FP inh | BH1578 lux ind
N#Cc1sc2nc(-c3ccccc3)cc(-c3ccco3)c2c1N | 0 | 0 | 0 | 0 | 0 | 0
COc1ccc(/C=C2\SC(N3CCc4ccccc4C3)=NC2=O)cc1 | 0 | 41 | 0 | 0 | 0 | 0
COc1ccc(-c2csc(NC(=O)c3cc(C)on3)c2C#N)cc1OC | 0 | 38.1 | 0 | 0 | 0 | 0
CCOc1cc(/C=N/Nc2ncnc(Cl)c2N)ccc1O | 0 | 33.5 | 0 | 0 | 0 | 0
CCOc1cc(C(=S)N2CCOCC2)ccc1OC(=O)/C=C/c1ccc(OC)c(OC)c1 | 0 | 37.5 | 0 | 0 | 0 | 0
Cn1c(N/N=C/c2cccs2)cc(=O)n(C)c1=O | 0 | 0 | 0 | 0 | 0 | 33
CC(=O)c1ccc(O[C@@H]2O[C@H](CO)[C@@H](O)[C@H](O)[C@H]2O)cc1 | 0 | - | - | - | 0 | -
CCCCOC(=O)c1cc(-c2ccc(/C=N/n3cnnc3)o2)ccc1Cl | 0 | 31 | 0 | 0 | 0 | 0
COC(=O)c1c(N)sc(C(C)=O)c1C | 0 | 44 | 0 | 0 | 0 | -
Cc1ccc(CNS(=O)(=O)c2cc3c4c(c2)C(C)C(=O)N4CCC3)cc1 (centres undefined) | 0 | 0 | 0 | 0 | 0 | 0
Cc1ccc(NC(=O)c2cnc(SCC(=O)NCC3CCCO3)n(C)c2=O)cc1C (centres undefined) | 0 | 0 | 0 | 50.8 | 0 | 0
O=C(NCCC(=O)N(CCc1ccccc1)Cc1ccccc1)c1ccc(Br)cc1 | 0 | 0 | 0 | 0 | 0 | 0
COc1ccc(/C=C(/C#N)C(=O)Nc2ccc(C)cc2C)cc1C(=O)O | 0 | 54 | 0 | 0 | 0 | 0
CCN(CC)S(=O)(=O)c1cccc(-c2cn3cc(C)ccc3n2)c1 | 0 | 0 | 0 | 0 | 0 | 0
COc1ccc2c(CC(=O)NC(Cc3ccc(Cl)cc3)C(=O)O)cc(=O)oc2c1C (centres undefined) | - | 0 | 121.0 | 0 | 0 | 0
COc1ccc(C(=O)NCc2cccc(Cl)c2)cc1S(=O)(=O)N1CCOCC1 | 0 | 0 | 0 | - | 0 | 0
Oc1c(Cl)cc(Cl)cc1Sc1cc(Cl)cc(Cl)c1O | 0 | - | - | 73.1 | 0 | -
COc1ccc(C=NNC(=S)Nc2ccc(F)cc2)cc1OC | - | 69.3 | 0 | - | - | 0
Oc1ccc(N2CCN(Cc3c(-c4ccccc4)nc4ccccn34)CC2)cc1 | 0 | 0 | 0 | 0 | 0 | 0
CCCC(C)C(=O)Nc1ccc(Cl)cn1 (centres undefined) | 0 | 30.6 | 0 | 0 | 0 | 0
O=C(Nc1cccc(O)c1)c1cc(-c2cccs2)on1 | 0 | 0 | 165 | 0 | 0 | 0
Cc1ccc(Cc2c(C(C)(C)C)nc3cc(C)c(Br)c(C)n23)cc1 | - | - | 0 | - | - | -
Clc1ccc(C2=C3CCCCn4c(-c5ccccc5)c[n+](c43)C2)cc1 | 0 | 0 | 0 | 33 | 0 | 0
COc1ccc(Cl)cc1NC(=O)C1CC(=O)N(C2CCCCC2)C1 (centres undefined) | 0 | 0 | 0 | 0 | 0 | 0
O=[N+]([O-])c1ccc(O)c(C=Nc2ccc3nc(-c4ccccc4)[nH]c3c2)c1 | 0 | 0 | + | 0 | 0 | 0
SMILES | Rv3671c inh | GDH-TPI counter | FBA Mtb inh | RecA splice inh | UGM FP inh | BH1578 lux ind
COc1ccc(/C=C/C(=O)N2CCN(c3ccccn3)CC2)cc1OC | 0 | 38.6 | 0 | 0 | 0 | 0
COc1cc(C(=O)NCCCNc2nc3c(C)cc(C)cc3cc2C#N)cc(OC)c1OC | 0 | 0 | 0 | 0 | 0 | 0
CC1=C(C(=O)N2CCOCC2)CC(CC(=O)NCCN2CCOCC2)C(=O)N1Cc1ccc(F)cc1 (centres undefined) | - | 0 | 0 | - | - | 0
CCOc1ccc2oc(C(=O)N(CC)CC(=O)Nc3c(F)cccc3F)c(C)c2c1 | 0 | 0 | 0 | 0 | 0 | 0
CCOC(=O)CN1N=C(/C=C/c2ccccc2)CCC1=O | 0 | 0 | 0 | 0 | 0 | 0
CNc1cncc(-c2cccc(C(=O)N(C)C)c2)n1 | - | 0 | + | - | - | 0
COc1ccc(OC)c(NC(=O)COC(=O)CCC2CCCC2)c1 | 0 | 0 | 0 | - | 0 | 0
Cc1occc1C(=O)N/N=C/c1ccc2c(c1)OCO2 | 0 | 46.5 | 0 | 0 | 0 | 0
CCS(=O)(=O)NCCc1cc2cc(C)c(C)cc2[nH]c1=O | - | 31.1 | 0 | - | - | 0
Cc1cccc(C(=O)Nc2ccc(C(=O)N/N=C/c3ccc(C)o3)cc2)c1 | 0 | 41 | 0 | - | 0 | 0
N#C/C(=C\c1ccccc1)C(=O)OCC(=O)N1CCCC1 | 0 | 0 | 0 | 0 | 0 | 0
COc1ccc(-c2nnc(NC(=O)c3cc(C)on3)s2)cc1 | 0 | 35.2 | 0 | 0 | 0 | 0
C/C(=N\NC(=O)c1ccc(N/N=C(\C)c2ccncc2)cc1)c1ccncc1 | 0 | 31 | 0 | 0 | 0 | 0
COc1ccc(/C=C2/C(=O)N=C(N)N2C)cc1OC | 0 | 0 | 0 | 0 | 0 | 16.7
Nc1ccn([C@@H]2O[C@H](CNCc3ccc(N4CCNCC4)cc3)[C@@H](O)[C@H]2O)c(=O)n1 | - | 0 | 0 | - | - | 0
Nc1cccc(C(=O)c2ccccc2C(=O)O)c1 | - | 0 | 0 | - | - | 0
COc1ccc(-c2nn3c(-c4ccccc4)nnc3s2)cc1 | 0 | 0 | 0 | 0 | 0 | 0
CC1(C(=O)NS(=O)(=O)C2CC2)CCCN(C(=O)c2ccc(F)c(Cl)c2)C1 (centres undefined) | - | 0 | 0 | - | - | 0
COc1ccc(C(=O)N2CCc3ccc(NC(=O)c4ccccn4)cc3C2)cc1F | - | 0 | 0 | 0 | - | 0
CCCOc1ccc(C(=O)N/N=C/c2ccc(-c3ccc(S(=O)(=O)Nc4ncccn4)cc3)o2)cc1 | 0 | 33 | 0 | 0 | 0 | 0
CN1C[C@@H]2[C@@H]3C(=O)N(C)C(=O)[C@@H]3[C@](C)(C1=O)N2C(=O)c1ccc(C(C)(C)C)cc1 | - | 0 | 0 | - | - | 0
c1ccc(Nc2cccc(Nc3ccccc3)n2)cc1 | 0 | 0 | 0 | 0 | 0 | 0
CCCOc1ccc(C(=O)CCC(=O)NNC(=O)Cn2nc(C)cc2C)cc1 | 0 | 0 | 0 | 0 | 0 | 0
COc1ccccc1CNC(=O)CSc1ccc(-c2ccncc2)nn1 | 0 | 0 | 0 | 0 | 0 | 0
O=C(c1cc2c(ccc3ccccc32)o1)N1CCCCC1 | 0 | 0 | 0 | 0 | 0 | 0
SMILES | Rv3671c inh | GDH-TPI counter | FBA Mtb inh | RecA splice inh | UGM FP inh | BH1578 lux ind
Cc1cc(NC(=O)COC(=O)c2nccnc2N)n(-c2ccccc2)n1 | 0 | 0 | 129 | 0 | 0 | 0
COc1cc(C2C3=C(CC(C)(C)CC3=O)N(C)C3=C2C(=O)CC(C)(C)C3)cc(Br)c1O | 0 | 0 | 0 | 0 | 0 | 0
COc1ccc(Nc2cc3n(c(=O)n2)CCc2cc(OC)c(OC)cc2-3)cc1 | 0 | 0 | 0 | 0 | 0 | 0
C=CCNC(=O)CSc1nc2sc3c(c2c(=O)n1CCCOC)CCC3 | 0 | 35.0 | 0 | 0 | 0 | 0
COc1ccc2c(Cl)c(C(=O)N/N=C/c3ccc4c(c3)OCO4)sc2c1 | 0 | 46.8 | 0 | 0 | 0 | 0
Cc1ccc(N2CCCn3c2cc(C)c(C#N)c3=O)cc1Cl | 0 | 0 | 0 | 0 | 0 | 0
Cc1onc(-c2ccccc2Cl)c1C(=O)N1CCN(C)CC1 | 0 | 0 | 0 | 0 | 0 | 0
O=C(N/N=C/c1ccc[nH]1)c1ccc(Cl)cc1 | 0 | 39.0 | 0 | 0 | 0 | 0
CNC(=O)C1CCN(S(=O)(=O)c2c(C)noc2/C=C/N(C)C)CC1 | 0 | 34.8 | 0 | 0 | 0 | 0
CN(Cc1ccccc1)c1ccc(S(=O)(=O)N2CCC(C(=O)O)CC2)cc1[N+](=O)[O-] | 0 | 0 | + | 0 | 0 | 0
